# TrxR1 substrate = is turned over as a substrate by rat TrxR1; 390,000 compounds, 0.01% hits; O89049; Potency, µM (titrated, usually from 114 µM), inactives show at the highest dose activity change, negative = substrate turnover; purified TrxR1 substrate turnover, NADPH consumption readout; note: % is set by controls: 0 for no effect and ±100 for the full control effect; nearly all actives have a fitted effect of over 50% in size
# Target sequence (O89049 whole entry, looked up): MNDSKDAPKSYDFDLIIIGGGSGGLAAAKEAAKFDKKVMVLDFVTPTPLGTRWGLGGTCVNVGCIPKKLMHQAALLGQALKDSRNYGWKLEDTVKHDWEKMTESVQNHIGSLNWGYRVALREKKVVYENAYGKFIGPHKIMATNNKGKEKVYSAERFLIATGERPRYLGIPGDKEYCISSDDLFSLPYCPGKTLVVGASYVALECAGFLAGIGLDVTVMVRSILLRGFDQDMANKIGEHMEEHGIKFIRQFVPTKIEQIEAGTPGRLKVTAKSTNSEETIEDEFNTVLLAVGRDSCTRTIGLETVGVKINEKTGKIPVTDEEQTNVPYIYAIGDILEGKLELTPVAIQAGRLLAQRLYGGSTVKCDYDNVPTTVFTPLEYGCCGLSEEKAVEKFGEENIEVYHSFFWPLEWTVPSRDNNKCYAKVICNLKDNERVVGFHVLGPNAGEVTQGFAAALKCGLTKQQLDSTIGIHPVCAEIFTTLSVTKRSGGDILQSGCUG
#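 Rat TrxR1, dispensed at 90 nM, was prereduced with 400 uM NADPH (final) for 5 min at ~22 deg C, then incubated with compound 15 min before 400 uM selenite. A first-read NADPH fluorescence drop versus no-compound background flagged substrates.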
# GALK inh = blocks human galactokinase activity; P51570; 270,000 compounds, 0.007% hits; Potency, µM (doses to about 57.5 µM), for inactives: at the highest dose activity change, negative = inhibition, actives largely listed as inhibitors; Purified GALK, Kinase-Glo residual ATP luminescence; AID 1868; note: % is set by controls: 0 for no effect and ±100 for the full control effect
#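 5 nM enzyme, 35 uM ATP, 100 uM galactose, 20 mM HEPES pH8.0, 5 mM MgCl2; 1 h RT; residual ATP by Kinase-Glo Plus luminescence, qHTS format.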
# A549 viability = kills or reduces viability of A549 cells in Nrf2 counter-screen; Potency, µM (titrated, usually from 46 µM), inactives show top-dose activity change, negative = cytotoxicity, most hits filed as inhibitors; A549 ARE-Fluc cells, CellTiter-Fluor viability, 18-24 h; 390,000 compounds, 0.16% hits; note: % is set by controls: 0 for no effect and ±100 for the full control effect
#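 A549 ARE_Fluc cells in 5% FBS OPTI-MEM were exposed to compounds in concentration-response for 18-24 h at 37 deg C. Viability was read by CellTiter-Fluor fluorescence (Ex 405/Em 525) after 30 min, before the luciferase read.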
# TrxR1 inh = inhibitors of rat thioredoxin reductase 1; 390,000 compounds, 1% hits; AID 588453; O89049; Potency, µM (titrated, usually from 114 µM), inactives show at the top dose activity change, negative = inhibition, hits mostly inhibitors; recombinant rTrxR1, NADPH fluorescence consumption, selenite substrate; note: % is set by controls: 0 for no effect and ±100 for the full control effect; nearly all actives have a fitted effect of over 65% in size
#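 Rat TrxR1 (90 nM in the dispensed reagent) was pre-reduced with 400 uM NADPH for 5 min at room temperature, then incubated with compound for 15 min. After 400 uM selenite was added, NADPH fluorescence (Ex 340/Em 450 nm) was followed for 8 min.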
# Nrf2 ARE act = activators of Nrf2 (ARE) signaling; AREc32 ARE-luciferase reporter (MCF7-derived line), luminescence, 24 h; AID 624171; 410,000 compounds, 0.31% hits; Potency, µM (series often up to 46.1 µM), inactives show at the top dose activation, hits mostly activators; note: % of control where 0% means no effect; nearly all actives have a fitted effect of over 65% in size
#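 Steps: seed AREc32_Fluc cells (1000/well, 5% FBS OPTI-MEM); incubate overnight at 37 deg C; add 23 nL compound; incubate 24 hr; add Steady-Glo; hold 30 min RT; read luminescence.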
# Nrf2 inh = inhibitors of Nrf2 signaling. 360,000 compounds, 2.1% hits. AID 504444. Potency, µM (top dose mostly 46 µM), for inactives: at the top dose activity change, negative = inhibition, hits mostly inhibitors. A549 ARE-Fluc reporter, luciferase luminescence, 18-24 h; note: % is set by controls: 0 for no effect and ±100 for the full control effect; nearly all actives have a fitted effect of over 60% in size
#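 Quantitative HTS in A549 cells stably bearing an antioxidant response element-firefly luciferase construct. Inhibition of Nrf2-driven transcription was scored by luminescence after 18-24 h of compound exposure at 37 °C.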
# * = called active by the depositor; ? = inconclusive; · = not tested or not shown; [ ] = dose if it differs, or a comment. The list is not random: actives were taken first. Their share in the collection is about 3%. Calls come from the whole dose curve; as a rule, active = well fitted curve in the direction sought with a large enough effect; inconclusive = small, poorly fitted or top-dose-only effect, or another doubt; inactive = no such curve, though single readings can be large; an effect the other way counts as inactive or inconclusive. Potency is the fitted concentration of half-maximal effect.
SMILES,TrxR1 substrate,GALK inh,A549 viability,TrxR1 inh,Nrf2 ARE act,Nrf2 inh
CC(C)Oc1ccc(CNC(=O)C2CCCN(S(=O)(=O)c3ccc4c(ccn4C)c3)C2)cc1 (stereo not given),-8%[57.1 µM],·,0%,-9%[57.1 µM],3%,·
COc1ccc(CNC(=O)C2CCCN(S(=O)(=O)c3ccc4c(ccn4C)c3)C2)c(OC)c1 (stereo not given),2%[57.1 µM],·,-1%,26%[57.1 µM],6%,·
N#Cc1ccc(NC(=O)COC(=O)C2Cc3ccccc3CN2C(=O)c2ccccc2)cc1 (stereo not given),-11%,0%,?,-7%,-1%,7.3µM*
COc1ccc(/C=N/NC(=O)c2ccc(N(C)S(=O)(=O)c3ccccc3)cc2)cc1,5%,4%,-16%,29%,4%,26µM*
CCOc1cc(NC(=O)CCl)c(OCC)cc1NC(=O)CCl,5%,0%,2%,-10%,7.1µM*,?
Cc1cccc(-n2ncc3c(NCCOCCO)ncnc32)c1,2%[57.1 µM],·,13%,9%[57.1 µM],0%,·
Cc1ccc(-n2ncc(C(=O)N3CCN(c4cccc(C)c4C)CC3)c2C2CCNCC2)c(C)c1,4%,·,-20%,4%,4%,9%
O=C1N(c2ccccc2)C[C@@H]2C[C@@H](c3cccs3)N3CCC[C@@]123,4%,5%,-6%,20µM*,-2%,-16%
Cc1ccc(NC(=O)c2cc(N3C(=O)C=CC3=O)ccc2N2CCOCC2)cc1Cl,-9%,0%,0%,3.5µM*,22%,-17%
CCCC(=O)N(C1CC(C)C(C#N)(C#N)C1(C#N)C#N)N(C)C (stereo not given),13%[57.1 µM],1%,?,2.5µM*,-2%,?
COc1ccc(NC(=S)NC(NC(=O)c2cccc3ccccc23)C(Cl)(Cl)Cl)c([N+](=O)[O-])c1 (stereo not given),0%,3%,?,-6%,1%,26µM*
O=C1c2ccccc2NC(c2ccccc2OCc2ccccc2)N1Cc1ccco1 (stereo not given),26%,·,-14%,11%,·,?
CC1=C(C#N)C(c2cccnc2)C2=C(N1)c1ccccc1C2=O (stereo not given),4%[57.1 µM],-2%,0%,5%[57.1 µM],-1%,7%
CCOC(=O)c1cc2c(=O)n3ccccc3nc2n(CC2CCCO2)c1=NC(=O)c1ccc(C)cc1 (stereo not given),180%,·,?,-17%,3%,-18%[9.27 µM]
O=C(O)CCCN1C(=O)/C(=C\c2ccco2)SC1=S,7%[57.1 µM],9%,-18%,22µM*,6%,?
COc1ccccc1/C=C/C(=O)Nc1nc2n(n1)C(c1ccc(F)cc1)C=C(c1ccccc1)N2 (stereo not given),-5%,·,-3%,8%,6%,?
CCCc1cc(=O)oc2cc(C)cc(OCC(=O)Nc3ccc(S(N)(=O)=O)cc3)c12,-5%,-1%,-8%,20µM*,0%,?
O=C1OCCC1Sc1nnc(-c2ccc(Cl)cc2Cl)o1 (stereo not given),9%[57.1 µM],0%,10%,21%[11.4 µM],-2%,9.2µM*
COc1cccc(CNC(=O)CCc2cn(Cc3ccccc3Cl)c3ccccc23)c1,-6%,·,1%,10%,1%,?
O=C(Nc1ccc([N+](=O)[O-])cc1)Nc1ccc(OC(F)F)c(Cl)c1,-13%,·,?,-9%,-1%,21µM*
COc1cc(C(=S)N2CCC(C)CC2)ccc1O,-4%,0%,·,-20%,0%,18µM*
Cc1cc(N)ccc1-n1c(C)ccc1C,-9%,2%,0%,?,2%,23%
CCC(C)NC(=O)CSc1nc2cc3c(cc2c(=O)n1Cc1ccc(C(=O)NCCc2ccc(OC)c(OC)c2)cc1)OCO3 (stereo not given),1%[57.1 µM],·,1%,8%[57.1 µM],·,1%
CCOc1ccc(-c2cc(CCCC(=O)NCCc3ccc(OC)c(OC)c3)no2)cc1,2%,·,0%,2%,-2%,?
O=C(OCc1ccco1)c1ccc(S(=O)(=O)N2CCCCC2)cc1,2%[57.1 µM],-1%,-2%,18µM*,5%,·
SMILES,TrxR1 substrate,GALK inh,A549 viability,TrxR1 inh,Nrf2 ARE act,Nrf2 inh
O=C(/C=C/c1ccco1)OCc1nnc(-c2ccccc2)o1,-3%,-2%,1%,-29%,11µM*,1%
CN(C)S(=O)(=O)c1cccc(NC(=O)c2ccc3nccnc3c2)c1,0%,0%,?,4%,3%,5.8µM*
O=C(CCN1CCC(c2cccs2)=N1)c1cccs1,0%,·,1%,22µM*,?,8%
O=C(Nc1ccc(OCc2ccccc2Cl)cc1)c1cccnc1,-5%,-4%,0%,22%,-2%,9.2µM*
O=C(Cn1c(SCc2ccccc2F)nc2ccncc21)Nc1ccccc1C(F)(F)F,-4%,·,0%,-7%,1%,?
Cc1ccc2nc3c(cc(C#N)c(=O)n3-c3nnc(SCc4ccc(F)cc4)s3)c(=O)n2c1,44%,·,1%,-10%,0%,6%
CCOC(=O)N1C=CC=C[C@@H]2[C@@H](N3C(=O)c4ccccc4C3=O)C(=O)N21,7%,3%,-1%,16µM*,0%,7%
CC(=O)Nc1ccccc1-c1ccccc1[N+](=O)[O-],4%[2.29 µM],·,-9%,6%[2.29 µM],-1%,2%
CN(CC(=O)NCCc1ccc(S(N)(=O)=O)cc1)Cc1ccc(Cl)cc1Cl,7%[0.0914 µM],-1%,-6%,14%[57.1 µM],0%,18µM*
OCCSc1ccc2nnc(-c3ccccc3)n2n1,24%,·,5%,29%,·,-24%
CC(=O)c1ccc(NC(=O)c2cc(-c3ccc(C)s3)nc3ccccc23)cc1,69%,·,-6%,25%,6%,8%
COc1cc(OC)cc(-c2cc3nc(C)c(CCC(=O)NC(C)CCc4ccco4)c(C)n3n2)c1 (stereo not given),16%,0%,1%,21%,0%,?
COc1ccc(-c2nn(-c3ccccc3)cc2/C=C2/SC(=S)N(CCC(=O)O)C2=O)cc1,11%[57.1 µM],0%,?,7%[57.1 µM],2%,23µM*
Cc1cccc2cc(-c3ccccc3)c(-c3ccccc3)c[n+]12,-8%,3%,-10%,-15%,0%,23µM*
CC(=O)c1ccc(N2CCN(c3ncc(C(F)(F)F)cc3Cl)CC2)cc1,8%,-3%,0%,17%,0%,?
O=C(CCN1C(=O)/C(=C/c2ccco2)SC1=S)Nc1ccc(C(=O)O)c(O)c1,-9%,-3%,-13%,45µM*,2%,-1%

# Screening data: PubChem, National Center for Advancing Translational Sciences (NCATS)
